Assay results as given in ChEMBL document CHEMBL3988442, “University of Dundee, Small-Polar-MMV Screening Library” (2021).
Hit rate of the full screen: of about 85,000 compounds, about 440 (0.52%) showed an effect of 50% or more. Many of the other results were omitted from the sample, so strong results are more common in it than they were.

Assay: In vitro enzyme assay to detect hydrolysis of chlorophenol red-beta-D-[…] directly proportional to the number of Toxoplasma stably expressing beta-galactosidase
Assay type: functional, organism-based, Toxoplasma gondii
Set-up: scale not given: in the data most compounds retested in dose-response had high values

SMILES	Percent Effect (50 µM)	Percent Effect (10 µM)
CS(=O)(=O)Nc1nn(Cc2ccc(F)cc2)cc1Br		62.42%
CC(C)CC(NC(=O)c1ccc(Cl)cc1)C(N)=O (stereo not given)	23.98%	
COc1ccc(C(=O)CNC(=O)c2nc(Cl)sc2C(C)C)cc1		18.25%
OCCNc1nccc(-c2c[nH]nc2-c2ccncc2)n1		-1.451%
O=S(=O)(NC1CCCC1)C1CCOCC1	42.45%	
CCC1(CN)OCCc2ccccc21 (stereo not given)	4.501%	
CCn1nc2c(cc1=O)CN(c1ncnc3ccsc13)CC2		76.59%
CN1C(=O)[C@H]2CN(Cc3cccc(Cl)c3F)C[C@H]2C1=O	-8.035%	
CCCc1nc2c(c(C)c(C)n2Cc2ccccn2)c(N)c1CC		74.72%
O[C@@H]1CN(c2cnc3ccccc3n2)CC[C@H]1c1ccc2c(c1)OCO2		20.57%
O=C(c1cnccn1)N1CCc2ncc(CN3CCOCC3)n2CC1		-7.352%
N#Cc1ccc(CN2CCCC2=O)cc1	8.336%	
CCc1ccccc1NC(=O)C1=NN(C)C(=O)CC1	53.5%	
CN1CCc2[nH]nc(C(=O)N3CCC4(CCCO4)CC3)c2C1		1.903%
CCN1CC2(CC1=O)CN(Cc1cnn(C)c1)CCN(C(=O)C(C)C)C2.O=C(O)C(F)(F)F (stereo not given)		-2.705%
COc1c(CNCCCNS(C)(=O)=O)c(C)nn1C	-17.44%	
NCc1ccc(-n2cc(Cl)cn2)cc1	-34.41%	
COc1c(CNC2(c3noc(C)n3)CCC2)c(C(C)C)nn1C.Cl		11.38%
Cc1ccoc1C(=O)NC1CCN(Cc2ccccc2C#N)CC1		-1.883%
Cc1nc(N2CCN(c3ccccc3)CC2)c2c(n1)c(C)nn2C		52.19%
OC[C@H]1CCCN1c1nccc(-c2cncnc2C2CCCCC2)n1		29.63%
Cc1cc(CN2CCCC2)cc(Oc2ccc3c(c2)CC(CN)O3)c1 (stereo not given)		-8.923%
O=C(Cc1cccs1)N1CCNCC1	1.272%	

SMILES	Percent Effect (50 µM)	Percent Effect (10 µM)
CSCCCN1CCN(C(=O)c2ccc[nH]2)CC1	-8.697%	
CSc1ccccc1C(=O)NCCSc1nnnn1C	-10.69%	
CN(C)CCCNCCC(Cc1ccccc1)C1CCOC(C)(C)C1.O=C(O)C(=O)O (stereo not given)		77.21%
CCCC(=O)NCCCNC(=O)c1ccc(C)nc1	-3.506%	
N#CCc1ccc(CO)cc1	-0.5268%	
CCn1nc(C)c2nnn(CC(=O)Nc3ccccc3)c(=O)c21		1.414%
COc1ccc(CNC(=O)CC2CCNC2)c(OC)c1 (stereo not given)	-8.79%	
COc1ccc(NC(=O)Cn2nc(C)c(C(C)=O)c2C)cc1		89.45%
O=C(c1ccc(-c2ccc(O)nc2)s1)N1CCSCC1		61.48%
Clc1ccccc1C1(c2ccnc(-c3ncccn3)n2)CCNCC1		5.922%
CCNc1ncc2c(n1)CN(c1cccc(OC)c1)C2=O		76.16%
CCn1ccc(C(=O)NCc2ccco2)n1	-13.38%	
NCC1Cc2cc(Oc3cc(F)c(CN4CCCC4)c(F)c3)ccc2O1 (stereo not given)		54.73%
CC(CCN)CCO (stereo not given)	29.53%	
CCCn1ccnc1CNC(=O)c1ccc(F)c(O)c1	10.15%	
Cc1ccc(F)c(S(=O)(=O)N2C[C@H](C3CC3)[C@@H](N)C2)c1	7.08%	
CCC(C)NC(=O)NC1CCN(c2ccccn2)CC1 (stereo not given)	-18.28%	
CN(C)c1ccc(NC(=O)N2CCSCC2)cn1	-21.27%	
Cc1nn(C)c2c(N3CCN(C)CC3)nc(C3CC3)nc12		7.951%
CC(C)C(=O)N1CC[C@H]2N(C)CC[C@@]2(C(=O)Nc2ccccc2)CC1		-18.9%
CN(C)C1CCN(S(=O)(=O)c2ncn(C)c2Cl)CC1	-2.885%	
OC1(CNCCCn2cc(Cl)cn2)CCCNC1 (stereo not given)	-11.83%	
Cc1ocnc1CNC(=O)c1ccc(Br)cn1	1.589%	

SMILES	Percent Effect (50 µM)	Percent Effect (10 µM)
N#CC[C@@H](N)c1ccccc1	-6.546%	
COc1cccc(CC(=O)N2CCNC(=O)C2)c1	4.575%	
CCc1nc(NCCCn2cccn2)c2c(n1)c(C)nn2C		7.651%
CCNC(=O)NCc1nn(CCN2CCCC2)c(=O)c2ccccc12		21.21%
CC(C)CCC(=O)N1CCC(C)(CO)C1 (stereo not given)	58.28%	
OCc1nncn1-c1ccccc1	12.09%	
CC(C(N)=O)N1CCN(C(=O)c2ccc(Br)cc2)CC1 (stereo not given)	3.88%	
O=C(N[C@@H]1CNC[C@H]1CO)C1CCC1	-0.2309%	
CCN(Cc1nonc1C)C(=O)c1cc(C(F)(F)F)nn1C		29.16%
Cc1nc(C)c(C(=O)NCc2ncoc2C)s1	-1.836%	
CN(Cc1cccnc1)C(=O)c1cccc(Cl)c1	11.97%	
COc1ccc(NC(=O)Cn2nc(C)c(C)cc2=O)cc1		-1.054%
O=C(CSc1nnnn1Cc1cccs1)NC1CC1	-25.88%	
CCC(C)N(C)CCC(=O)Nc1ccc(C(N)=O)cc1 (stereo not given)	-26.89%	
COC(=O)CNc1ccc2ccn(C)c(=O)c2c1	-16.28%	
COc1ccccc1CC#N	14.35%	
c1ccc(N2CCCC2)nc1	-4.186%	
CC1CCCN(Cn2nccc2-c2cccnc2)C1 (stereo not given)	7.827%	
CC(C)c1cc(=O)[nH]c(-n2nc(C3CC3)cc2N)n1		94.68%
CCCn1ccnc1CNC(=O)CCNS(C)(=O)=O	-5.274%	
NCC(=O)Nc1ccccc1	0.1294%	
CCC(=O)N1CCN(c2ncnc3c(C)nn(C)c23)CC1		7.071%
O=C(c1ccc(O)nc1)N1CCN(C(=O)c2ccc(F)c(F)c2)CC1		5.066%

SMILES	Percent Effect (50 µM)	Percent Effect (10 µM)
CC(C)C(CC(=O)NCC(N)=O)c1ccccc1 (stereo not given)	0.4392%	
NC(=O)CN1CC(c2nc(C3CC3)no2)C1.O=C(O)C(=O)O		-8.991%
O=C(CCC1CCCCC1)NCc1c[nH]nn1	1.133%	
Cn1nccc1C(=O)Nc1cnn(CC(F)(F)F)c1	-29.38%	
Cc1ccc(Cn2cc(Br)c(NS(C)(=O)=O)n2)cc1		20%
NCc1cc2c([nH]c1=O)CCC2	5.937%	
CC(C(=O)Nc1sccc1C(N)=O)N(C)CCOc1ccccc1 (stereo not given)		66.89%
O=C(N1CCCC(n2cncn2)C1)C1(c2cccc(F)c2)CC1 (stereo not given)		-9.535%
CN(Cc1noc(C2CC2)n1)C1CCN(Cc2ccccc2C#N)C1 (stereo not given)		2.644%
Cc1ccc(-n2ncc3c2CCCC3N)cc1C (stereo not given)		16.25%
CC(C)(C)OC(=O)NCC1CC(N)C1 (stereo not given)	6.843%	
C[C@@H]1CN(C(=O)c2cc(F)cc(C#N)c2)C[C@]1(C)O	97.61%	
O=C(O)C(F)(F)F.O=S(=O)(C1CC1)N1CCOCC2(CCN(c3ccccn3)C2)C1 (stereo not given)		-7.77%
CNC1CCN(c2cc(OC)cc(OC)c2)C1 (stereo not given)	-16.53%	
O=C(NC1CCCSC1)N[C@H](CO)Cc1ccccc1 (stereo not given in full)	1.879%	
Cc1cc(S(C)(=O)=O)c(C)c(S(=O)(=O)NC2CCCC2)c1		-4.298%
CC(C)=CCN1CCOC(Cn2nc(C)cc2C)C1 (stereo not given)		97.95%
NCC(O)c1ccncc1 (stereo not given)	1.266%	
COCCc1noc(C2CCN(CC(N)=O)CC2)n1	1.681%	
Cc1ccc(S(=O)(=O)N2CCNC(=O)C2)cc1C(N)=O	3.593%	
COC(=O)c1cnc(F)cn1	53.27%	
CCc1cc(N2CCCC(CN)C2)n2nccc2n1 (stereo not given)	8.07%	
CN1Cc2cc(O)ccc2C1=O	4.771%	

SMILES	Percent Effect (50 µM)	Percent Effect (10 µM)
COc1ccc(CS(=O)(=O)CC(=O)NCC2CC2)cc1F		4.977%
NCC(=O)c1ccncc1	-6.113%	
COCC(=O)NCCc1cc(Cl)c2c(c1)OCCO2	-0.1362%	
CC(NC(=O)NCCCN1CCCC1=O)c1nncn1C (stereo not given)		85.8%
O=C(CNc1ccc(Br)cc1)NCc1ncc[nH]1	5.475%	
CC(=O)N1CCN(c2nccn2C)CC1	15.57%	
COCCn1cnnc1CNc1cc(C)nc2c(C)c(C)nn12		-11.49%
CC(C)C(=O)Nc1cc(C(C)(C)C)nn1-c1ccccn1		-3.105%
COC(=O)Cc1cccc(NC(=O)CC2CC2)n1	2.915%	
O=C(NCCNc1ncccn1)C1CC(=O)N(Cc2ccccc2)C1 (stereo not given)		14.32%
CCN1CC2(CC1=O)CN(Cc1ccsc1)CCN(C(=O)C(C)C)C2.O=C(O)C(F)(F)F (stereo not given)		-7.478%
CC(C)c1cc(NC(=O)c2cccnc2)[nH]n1		41.77%
CC(C)NC(=O)c1ccc(N2CCCCC2=O)cc1	19.08%	
CC1(C)CNC(=O)c2nc(CCN3CCCC3)[nH]c2C1	-0.3782%	
COC(=O)c1cnc(C)c(OC)c1	-7.167%	
Cc1c(C(=O)N2CCC(C(O)c3ccc(Cl)cc3)CC2)cnn1C (stereo not given)		-2.382%
CCC(=O)NC1CCN(C(=O)c2ccco2)CC1	-8.488%	
COC[C@@H]1CCC[C@@]12CN(Cc1ccc(C)s1)CCO2.O=C(O)C(F)(F)F		74.98%
COCCCOc1cc(C)ccc1CN	-20.96%	
Cc1[nH]/c(=N\C(=O)c2csc(NC3CCCC3)n2)sc1C		89.34%
CCn1c(NCc2ccccc2)nc2c(C)nn(C)c2c1=O		72.53%
CC(=O)c1cccc(NS(=O)(=O)c2cc(C)c(C(=O)O)s2)c1		-0.4058%
Cc1cc(C(=O)N(C)Cc2cccs2)nc(N2CCCCC2)n1		73.87%
